# Reference: PMC12136788
# Where a chain is given by its changes, count along the chain named. In all, about 24,000 sequences were measured (“enrichment r”: median about 0.99, highest 2% from about 3.7 on). A selection follows.
# T1: UNK ZnF1-3 (human, UniProt Q9C0B0 31-174)
# T1 sequence: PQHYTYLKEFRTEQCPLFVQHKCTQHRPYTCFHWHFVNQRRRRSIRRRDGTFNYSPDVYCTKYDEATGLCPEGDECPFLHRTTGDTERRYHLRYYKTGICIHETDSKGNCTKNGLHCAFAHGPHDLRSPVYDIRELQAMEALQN
# B1: 120770645_120770765_141_5pUTR_ENSMUSG00000043207_ENSMUST00000058754|mouse|control|control (ssRNA)
# RNA: GGGAGUUCUACAGUCCGACGAUCCUCAGCGACACGCGUCCCUCGGAGAGUGCCAGCGGUGUCACAACAAUACGGGUCCCUUCCGAGGGCUUCUUCAGACGCCCAUUCCCUCAGCUUUGCCAGAAGUGUCACAAAGACACGAUUCAACAGAGGAUUGAGCAUCA
# B2: chr7:118215947:118215948:-_ENSMUSG00000005610_ENSMUST00000162415|mus_mus|FALSE|FALSE (ssRNA)
# RNA: GGGAGUUCUACAGUCCGACGAUCGGUCCUUGCAAUAGACUGCCUCUGCUUGAGAACUUAGGAUGUAAUUAUUGCAUGCUGCUAAUAUUCUAUCUAAACAUUAAGGAUACUCCUAAAGUAUUUGAUGGUAGACUAUGAUUAAGACAACAGAGGAUUGAGCAUCA
# B3: 78432385_78432637_487_CDS_ENSG00000162613_ENST00000370768|human|control|control (ssRNA)
# RNA: GGGAGUUCUACAGUCCGACGAUCUUCAGGUGUUCCAGUUAACAUACAGGACCUUUCUGGAAGGCCACCACUGUCAGGAGCUAUCUGUAUUUUGCAUCCAGAUUCCUGUUGUAUGCGUGAGAUCUGUUCACCUCCUCUGCCAAUCAACAGAGGAUUGAGCAUCA
# B4: chr8:35203877:35203878:-_ENSMUSG00000031513_ENSMUST00000033910|mus_hu|FALSE|FALSE (ssRNA)
# RNA: GGGAGUUCUACAGUCCGACGAUCGGAAGGGCACAUCCAAGCAUCAAAAACAUCAGUCCGAUUGCUCCUCCAAAGGACAAACUAAUCAAAGCUUUGAUGCCUGCCAUGGCGGUGACGUCGCUCCUGGCUCCACGACCCGAGGCGCAACAGAGGAUUGAGCAUCA
# B5: chr2:48026839:48026840:+_ENSG00000116062_ENST00000540021|hu_hu|hu_hu_hu_mus_False|38_108 (ssRNA)
# RNA: GGGAGUUCUACAGUCCGACGAUCAUAGUGUGCCACUAGCGUCCUAAAUCUGGAACAGUGGCGGUCAUCCGAAAACUGGCCGAUGAAAAACUUGCCCAGUGAAGUAUCCACAAAGCAAACACCAUACACACGAGUGUGACCAGACAACAGAGGAUUGAGCAUCA
# B6: chr16:46990815:46990816:-_ENSG00000069345_ENST00000563158|hu_hu|motif|central (ssRNA)
# RNA: GGGAGUUCUACAGUCCGACGAUCUCAAAAUGAAGAUGUAAAGCUUUGUGGUUAGUUUAAAUUAUACACUCUGUAGAUACGGUACCAAUUUUAAAAGUUAUACAUAGACCAACAGAUGUCCCUCAGUUCAUCUGGAUUGAUAAGCAACAGAGGAUUGAGCAUCA
# B7: chr1:220276048:220276049:+_ENSG00000067704_ENST00000302637|hu_hu|hu_hu_hu_mus_True|8_78 (ssRNA)
# RNA: GGGAGUUCUACAGUCCGACGAUCGCAAAUUGCCUGGUUGGCGGGAAUUGUCCAAGGUUGUGUGGUCCAAACUAAAACGCUAACAGGGGAUGAGGCAUCUGUAAGAGACUCCAACUUCGGAGGAGGUUUUAAGAGAGGGAAUCUCAACAGAGGAUUGAGCAUCA
# B8: chr9:62645482:62645483:-_ENSMUSG00000032244_ENSMUST00000034775|mus_hu|FALSE|FALSE (ssRNA)
# RNA: GGGAGUUCUACAGUCCGACGAUCUACUGUGGUAUGGUUCACGUUGGCUCCAUGGCUGACUAGAAGUUUAACAACUUCAAAAUGUCCUGCUCCAGCUGCACACCAAAGAGCAGUGGCACCAUCAAUGACAUACCCGUCGAAGCGCAACAGAGGAUUGAGCAUCA
# B9: chr2:232319755:232319756:-_ENSG00000115053_ENST00000322723|hu_hu|motif|central (ssRNA)
# RNA: GGGAGUUCUACAGUCCGACGAUCAAAAGUUUAUAUGAAUAUCCAGUCAAAACCAACACGGUAUUGCCCUUGAAAUGUUAACGGGACGGAUUUCCAAGGAGACCACAGGACUGUAUACUGUCUUGGAAUGUCCUCAGAAGGCUCCAACAGAGGAUUGAGCAUCA
# B10: 69235085_69235205_3312_3pUTR_ENSG00000135679_ENST00000462284|human|control|control (ssRNA)
# RNA: GGGAGUUCUACAGUCCGACGAUCGGCUGGAGAAUAAGUACAUUUUUACAGCCGGGUGUGGUGGCUAACGCCUGUAAUCCUACUUAGCACUUUGCGAGGCCAAGACAGGAGGAUCUCUUGAGCCCAGGAGUUCGAGACCAGCCUCAACAGAGGAUUGAGCAUCA
# B11: chr11:79222206:79222207:+_ENSMUSG00000020716_ENSMUST00000071325|mus_hu|FALSE|FALSE (ssRNA)
# RNA: GGGAGUUCUACAGUCCGACGAUCUUUUGUAAAUUCAUCUGGAUAAUUUUCUACCCAGUUCCAAAAUGCCUUUUCCAGGCUAUUUAUAACUGCUAACUGCGCAACCUUCUUUAGGGCUUUAAAUUUAAAUGCUGUUUCCUUCAGCAACAGAGGAUUGAGCAUCA
# B12: 62954625_62958383_5419_CDS_ENSG00000116641_ENST00000251157|human|control|control (ssRNA)
# RNA: GGGAGUUCUACAGUCCGACGAUCUGCUUCUUGAAGUUUACCAUGAAUUGUGGAUAGUUUCUUUGCAUCCCGAUUAGCUUCAUGAAUAGGAAUAAGUACUUUGUAAACUUCAUUAACUGCUUCAUACAUGCCAGCCAUAGAGAACAACAGAGGAUUGAGCAUCA
# B13: chr9:53391639:53391640:-_ENSMUSG00000032047_ENSMUST00000034547|mus_hu|motif|central (ssRNA)
# RNA: GGGAGUUCUACAGUCCGACGAUCCACUUUUUGGGGAUCAAUCUCCAACAUUUUAAUGUUUGCUAGUACAACCAGACGGAAGGCUUCAUUUACUUCCCACAUUGCAAUAUCUUCUUUUUUCAAUCCCACAUCUUUAAGAACCAUCAACAGAGGAUUGAGCAUCA
# B14: chr4:76721835:76721836:+_ENSG00000138768_ENST00000264904|hu_mus|hu_hu_hu_mus_True|48_48 (ssRNA)
# RNA: GGGAGUUCUACAGUCCGACGAUCGUUUGGCUGGGGUUUCUGAGACGCUCUGGAAUAUAACUCAUGUUUGCUAAUAAAUCCUAGUUUUCUAUGAAAUUUCUCUUUGCCAAUCCUCUUCUCUAUUAGUUGCUUUAGUUUCUCUUUCAACAGAGGAUUGAGCAUCA
# B15: chr9:66219764:66219765:+_ENSMUSG00000038664_ENSMUST00000042824|mus_mus|motif|central (ssRNA)
# RNA: GGGAGUUCUACAGUCCGACGAUCUUCAAAAUCAGGCAACUGUGGUCCUUUGAGGCAUAAAACCUGUUGAGGCAAAGGUACGGCUUCCUUAUUGCUGAUCAGUUUAGAAUACAAAACGGUAACUCCCUCUCUUGUAGCAAUAGACAACAGAGGAUUGAGCAUCA
# B16: chr7:44244176:44244177:+_ENSG00000106636_ENST00000223369|hu_mus|hu_hu_hu_mus_False|38_108 (ssRNA)
# RNA: GGGAGUUCUACAGUCCGACGAUCACUAUCAUUCCGGACGUAGACAUGGCAAAGAUACUCUUGUUCUUUGACAGAAGCUCUGCUGCCUUUCCCCGAGCGCUCCACAAUCAGUUGACUUGUAAAGGUCAUGAAUUCCUGCACACUCAACAGAGGAUUGAGCAUCA
# B17: 109692034_109692919_6190_CDS_ENSG00000148143_ENST00000277225|human|control|control (ssRNA)
# RNA: GGGAGUUCUACAGUCCGACGAUCGAGGUGAUUGCAGAUGGCUCGGAGCGUUGGGUGCACUUCCACACAGAAUUUACAUUUGUAGCCCACCACUUUCCUCUCCUUGAUCUUUGGCACCUCUUCUAAGUGACCAAAAGGCCUCUCCAACAGAGGAUUGAGCAUCA
# B18: chr1:220276048:220276049:+_ENSG00000067704_ENST00000302637|hu_hu|hu_hu_hu_mus_True|38_88 (ssRNA)
# RNA: B7 RNA with U48C, U57C, U60G, G100A, U127C, U129C, A131G, A135G
# B19: chr1:115282363:115282364:-_ENSG00000009307_ENST00000339438|perfect_dup|motif|central (ssRNA)
# RNA: GGGAGUUCUACAGUCCGACGAUCAUCAUCUCCUACUUUUAAGUCUUGCAGGUUGCCAUUAUACUGUGAACAGUGGAAGAAAAGUCGGGCUUGACGUUCUGAACACUGAAUAAAUCCGUAAGAGGUUAACAGUUUUUCAAUAACCAACAGAGGAUUGAGCAUCA
# B20: chr18:35748043:35748044:+_ENSMUSG00000037236_ENSMUST00000166793|perfect_dup|FALSE|FALSE (ssRNA)
# RNA: GGGAGUUCUACAGUCCGACGAUCUGUAUAAAAGAGUGAACACAGCUUACAGUAAAACCCUGUUUUAGGUAUCACAUAGUCUAUACCAACAGGAACAUUAGGCUGAUAUGGUCCGAUUCUAUACUCAUCGGGAAUUGUAUAAUCCAACAGAGGAUUGAGCAUCA
# B21: chr2:179515052:179515053:+_ENSMUSG00000000305_ENSMUST00000000314|mus_hu|mus_mus_mus_hu_False|28_58 (ssRNA)
# RNA: GGGAGUUCUACAGUCCGACGAUCGCUGUCCCAUGCAGUCACCGUGAACGCCACCUGCUCGGAGGGGACCUGCAGCUCCCUAGUGGCGAAGACUGUCCCAUCUGCCCCGACUUUGAAGUCCAUGCUGUUGGUCUCAUAUUGUGUCAACAGAGGAUUGAGCAUCA
# B22: chr7:135612270:135612271:-_ENSG00000105887_ENST00000393085|hu_mus|hu_hu_hu_mus_False|8_8 (ssRNA)
# RNA: GGGAGUUCUACAGUCCGACGAUCGUUUUUUUCUGAGAUGUUAAAUAGUACUUCAGUGGAAAACAAAACUUAACCUUUUAUUAAUGCGUGUUGUACCAAAAGCAGACAUUUUAGCUUCAUUUAUUCACUCAAAAUAUCAUUAAGCAACAGAGGAUUGAGCAUCA
# Biological target: T1, UNK ZnF1-3
# Experiment: nsRBNS (natural sequence RNA bind-n-seq); RBNS binding buffer (assumed for nsRBNS): 25 mM Tris pH 7.5, 150 mM KCl, 3 mM MgCl2, 0.01% Triton X-100, 500 ug/ml BSA, 20 U/ml SUPERase-In, 4 C; UNK is unkempt and MSI1 is Musashi-1; names of the RNAs are library labels; protein concentration not given here; high values mean tight binding
row,Binder,binding signal
1,B1,0.703 enrichment R
2,B2,1.31 enrichment R
3,B3,0.709 enrichment R
4,B4,2.82 enrichment R
5,B5,1.07 enrichment R
6,B6,0.61 enrichment R
7,B7,1.91 enrichment R
8,B8,0.893 enrichment R
9,B9,0.847 enrichment R
10,B10,1.12 enrichment R
11,B11,0.853 enrichment R
12,B12,1.01 enrichment R
13,B13,1.03 enrichment R
14,B14,0.57 enrichment R
15,B15,0.879 enrichment R
16,B16,0.779 enrichment R
17,B17,0.805 enrichment R
18,B18,1.67 enrichment R
19,B19,1.55 enrichment R
20,B20,0.418 enrichment R
21,B21,0.737 enrichment R
22,B22,0.523 enrichment R
